From PubChem
Hits are enriched below; roughly 4.8% of the tested compounds scored in any of these assays.
TIM10 inh: TIM10 yeast growth inhibition | S. cerevisiae TIM10 strain growth, BacTiter-Glo luminescence, 24 h | actives 1.4% (n = 330,000) | AID 463195 | inhibition, % at 10 µM;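 active = inhibition of 40% or more at the single tested concentration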;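 also: wild-type TIM10 isogenic control strain grown at permissive 25 °C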
PfHsp90 yeast 2: growth inhibition of yeast expressing Plasmodium Hsp90; S. cerevisiae expressing PfHsp90, BacTiter-Glo ATP, 48 h; yeast lacking PDR1 and PDR3 efflux regulators; inhibition, % at 9.4 µM; actives 0.32% (n = 310,000);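 active = every replicate shows inhibition above about 80%, whatever the replicate mean, limit read from the data; inconclusive = mean inhibition reaches the set limit but some replicate falls short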;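 also: 0% = DMSO neutral controls and 100% = 20 µM radicicol positive controls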
NALP1 yeast inh: NALP1 inhibition | actives 0.61% (n = 280,000) | inhibition, % at 10 µM | S. cerevisiae NALP1/ASC/caspase-1 growth, X-gal OD620, 72 h; in the data active = inhibition mostly above about 24%, no sharp cut-off; inactive = mostly below about 32%
tim10-1 inh: tim10-1 yeast growth inhibition; S. cerevisiae tim10-1 ts strain growth, BacTiter-Glo, 24 h; inhibition, % at 20 µM; actives 2.2% (n = 330,000);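 active = inhibition of at least 40%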;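 also: mutant grown at 25 °C; 0% = DMSO wells with yeast and 100% = wells holding no yeast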
tim23-1 inh: growth inhibitors of tim23-1 mutant yeast; S. cerevisiae tim23-1 growth, BacTiter-Glo luminescence, 24 h; inhibition, % at 20 µM; actives 1.3% (n = 330,000); AID 463212;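 active = growth inhibition of the mutant yeast at or above 50%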;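 also: temperature-sensitive mutant grown at 25 °C; plate controls were DMSO-treated mutant yeast for no effect and medium wells lacking yeast for full effect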
SKKanGAS inh: inhibitors of SKKanGAS S. pyogenes growth in kanamycin (SK-promoter or general growth effect) | AID 1662 | BacTiter-Glo, 6 h | inhibition, % at 7.5 µM | actives 1.3% (n = 300,000);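 active = mean replicate score, as percent of positive control median, at least 50; inconclusive = mean below 50 but one replicate at or above 50; inactive = mean and every replicate below 50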;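 also: strain carries kanamycin resistance gene driven by streptokinase promoter and grows in 40 µg/ml kanamycin; loss of luminescence reflects streptokinase promoter inhibition or plain growth inhibition; 0% = median of DMSO wells and 100% = positive control at its reference dose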
Numbers without * were called inactive.

Results for Cc1cccc(C(=O)Nc2nnc(S(=O)(=O)N3CCC(C)CC3)s2)c1 ?
TIM10 inh: 10; PfHsp90 yeast 2: -9; NALP1 yeast inh: 40*; tim10-1 inh: 35; tim23-1 inh: 30; SKKanGAS inh: 43

What do the screens show for `COc1ccccc1NS(=O)(=O)c1cc(C(=O)N2CC(C)CC(C)C2)ccc1C` (stereo not drawn)?
TIM10 inh: -42; PfHsp90 yeast 2: 102*; NALP1 yeast inh: -12; tim10-1 inh: -79; tim23-1 inh: -107; SKKanGAS inh: -11

Results for O=C(Cc1ccc([N+](=O)[O-])cc1)N/N=C/c1ccc([N+](=O)[O-])o1 ?
TIM10 inh: -1; PfHsp90 yeast 2: -3; NALP1 yeast inh: 13; tim10-1 inh: 16; tim23-1 inh: 16; SKKanGAS inh: inconclusive

What do the screens show for `O=CN1CCN(C(=O)c2cc3cc(Cl)ccc3[nH]2)CC1`?
TIM10 inh: -9; PfHsp90 yeast 2: 1; NALP1 yeast inh: 6; tim10-1 inh: 4; tim23-1 inh: 2; SKKanGAS inh: 5

What do the screens show for `CC(C)CCn1c(=O)c(C(=O)N/N=C/c2cccc(F)c2)c(O)c2ccccc21`?
TIM10 inh: 0; PfHsp90 yeast 2: 18; NALP1 yeast inh: 5; tim10-1 inh: -25; tim23-1 inh: -1; SKKanGAS inh: 81*

Results for Cc1ccc(CN2CC(C(=O)Nc3nnc(SCc4c(Cl)cccc4Cl)s3)CC2=O)cc1 (stereo not drawn) ?
TIM10 inh: 11; PfHsp90 yeast 2: -39; NALP1 yeast inh: 36; tim10-1 inh: 35; tim23-1 inh: 11; SKKanGAS inh: 79*

What do the screens show for `CC(C)OC(=O)c1c2nc3ccccc3nc2n2c1[nH]c(=O)c1ccccc12`?
TIM10 inh: 8; NALP1 yeast inh: -15; tim10-1 inh: 23; tim23-1 inh: 32; SKKanGAS inh: 55*

Results for CC(C)C[C@H](NC(=O)c1nc[nH]c1C(=O)NC(c1ccccc1)c1ccccc1)C(=O)OC(C)(C)C ?
TIM10 inh: 13; PfHsp90 yeast 2: 24; NALP1 yeast inh: -2; tim10-1 inh: 10; tim23-1 inh: 12; SKKanGAS inh: 60*

What do the screens show for `CC(C)N1C/C(=C/c2cccnc2)C(=O)/C(=C/c2cccnc2)C1`?
PfHsp90 yeast 2: 16; NALP1 yeast inh: 106*

Results for O=P(O)(CCc1ccccn1)CN1CCOCC1 ?
TIM10 inh: -2; PfHsp90 yeast 2: 12; NALP1 yeast inh: 39*; tim10-1 inh: -15; tim23-1 inh: 11; SKKanGAS inh: -3

How did O=C(O)C1CC=CCC1C(=O)N1CCN(c2nc(-c3ccccc3Cl)c3cc(Br)ccc3n2)CC1 (stereo not drawn) do in these assays?
TIM10 inh: 12; PfHsp90 yeast 2: 40; NALP1 yeast inh: 27*; tim10-1 inh: 21; tim23-1 inh: 23

How did CCOC(=O)c1sc(NC(=O)c2ccc(Cl)s2)cc1C do in these assays?
TIM10 inh: 3; PfHsp90 yeast 2: -22; tim10-1 inh: -25; tim23-1 inh: -13; SKKanGAS inh: -6

Results for CCCC(=O)NC(c1ccc2c(c1)OCO2)c1cc(Cl)c2cccnc2c1O (stereo not drawn) ?
TIM10 inh: -16; PfHsp90 yeast 2: 99*; NALP1 yeast inh: 6; tim10-1 inh: 34; tim23-1 inh: 43; SKKanGAS inh: 62*

Results for Cc1ccccc1OCCCC(=O)NC1CCCCC1 ?
TIM10 inh: 1; PfHsp90 yeast 2: 28; NALP1 yeast inh: 16; tim10-1 inh: 6; tim23-1 inh: 11; SKKanGAS inh: 0

How did O=C(Nc1ccncc1)Nc1ccc(Cl)cc1Cl do in these assays?
TIM10 inh: -47; PfHsp90 yeast 2: -17; NALP1 yeast inh: 30*; tim10-1 inh: 0; tim23-1 inh: 8; SKKanGAS inh: -12

Results for OCCN1CCN(Cc2ccc3ccccc3c2)CC1 ?
TIM10 inh: -4; PfHsp90 yeast 2: 1; NALP1 yeast inh: 27; tim10-1 inh: -6; tim23-1 inh: 14; SKKanGAS inh: -1

What do the screens show for `O=C1CS/C(=N/N=C/c2ccccc2)N1Cc1ccco1`?
TIM10 inh: -9; PfHsp90 yeast 2: 9; NALP1 yeast inh: 14; tim10-1 inh: -15; tim23-1 inh: 13; SKKanGAS inh: -2

What do the screens show for `Cc1oc2c(c1C(=O)c1ccc(Cl)cc1)C(=O)C(=O)c1ccccc1-2`?
NALP1 yeast inh: 30; SKKanGAS inh: 75*

Results for COc1cccc(NC(=O)CN(C)C(=O)c2ccc(COc3ccccc3)o2)c1 ?
TIM10 inh: 9; PfHsp90 yeast 2: 14; tim10-1 inh: -4; tim23-1 inh: 10

Results for Cc1ccc(-n2nnnc2SCC(=O)NC(=O)Nc2ccc3c(c2)OCCO3)cc1 ?
TIM10 inh: 6; PfHsp90 yeast 2: -19; NALP1 yeast inh: -20; tim10-1 inh: 13; tim23-1 inh: 0; SKKanGAS inh: 50*

Results for CCOCCCNC(=O)c1ccc(OC)cc1 ?
TIM10 inh: -20; PfHsp90 yeast 2: 0; NALP1 yeast inh: 28*; tim10-1 inh: 10; tim23-1 inh: 8; SKKanGAS inh: 5

How did CC(Cc1ccccc1)(NC(=O)CN)c1ccccc1 (stereo not drawn) do in these assays?
TIM10 inh: 4; NALP1 yeast inh: 63*; tim10-1 inh: -5; tim23-1 inh: 0; SKKanGAS inh: -2

Results for CCN(CC)S(=O)(=O)c1ccc(C(=O)NNC(=O)C2COc3ccccc3O2)cc1 (stereo not drawn) ?
TIM10 inh: 7; PfHsp90 yeast 2: -28; tim10-1 inh: 22; tim23-1 inh: 11

Results for CC(=O)Oc1ccc(C(=O)Nc2ccccc2C(=O)N2CCCC2)cc1 ?
TIM10 inh: 3; PfHsp90 yeast 2: -6; NALP1 yeast inh: 10; tim10-1 inh: 10; tim23-1 inh: 9; SKKanGAS inh: 2

Results for CC1=NN(c2ccccc2)C(=O)C1C(=O)C(=O)Nc1ccc(F)cc1 (stereo not drawn) ?
TIM10 inh: 2; PfHsp90 yeast 2: -2; NALP1 yeast inh: 15; tim10-1 inh: 5; tim23-1 inh: 4; SKKanGAS inh: 3

What do the screens show for `CC(=O)N(c1ccc(C(F)(F)F)cc1)S(=O)(=O)c1ccc(N2C(=O)CCC2=O)cc1`?
TIM10 inh: 0; PfHsp90 yeast 2: -29; NALP1 yeast inh: 32*; tim10-1 inh: 7; tim23-1 inh: 11; SKKanGAS inh: 5

Results for CN(C(=O)COC(=O)C1CSC2(C)CCC(=O)N12)c1ccccc1 (stereo not drawn) ?
TIM10 inh: 11; PfHsp90 yeast 2: 16; tim10-1 inh: -1; tim23-1 inh: -3; SKKanGAS inh: -2
